From PubChem BioAssay (NCI) come the findings set out here.

The panel holds about 83,000 compounds, 20% with a hit somewhere; the sample as a whole holds those more often.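 Testing used 96-well plates and a 48-hour single-concentration exposure. Example: -40 means 40% of the starting cells died.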 A number with no mark means an inactive call. Active and inactive are the calls of the source. How the source made its calls: active means growth percent below 10; inactive means the rest.

Holding throughout (experiment): NCI-60 one-dose screen, 48 h (100 = growth as untreated, 0 = no growth, -100 = all killed)
Settings in all cases: 10 µM unless noted

The test system of test [1] is NCI-H23 lung.
Test [2] deals with NCI-H226 lung.
Test [3] concerns NCI-H322M lung.
The subject of test [4] is HOP-62 NSCLC.
Test [5] deals with NCI-H522 lung.
In test [6] the test system is 786-0 renal.
The subject of test [7] is COLO 205 colon.
Test [8] deals with DU-145 prostate.
Test [9] deals with A549/ATCC NSCLC.
The test system of test [10] is NCI-H460 lung.

Take `CCC1=C(c2ccc(OC)cc2)C(C)Oc2cc(OC(C)=O)ccc21` (centres undefined): the growth in test [1] is 82%; in test [2], 83.1%; in [3] it was 116%; in test [4] it was 99.7%; in [5], 78.8%; in test [6], 101%. For the same compound, the values for the growth in test [7] and in [8] were 103% and 102%, respectively.
`C/C(=C\CCc1ccoc1)CC/C=C(\C)CCCN1CCC(CO)CC1`: the growth in test [1] was 74.8%; in test [2] it was 74.9%; in test [3], 74.9%; in test [4], 83%; in [5], 54.6%; in test [9], 65.9%. The growth in test [6] is 48.5%; in [7], -21.4% (active); in test [8] it was 80.8%.
With `Cn1[nH]cc(/C=N/C(N)=O)c1=O`, the growth in [1] was 104%; in test [2], 111%; in test [3], 124%; in [4], 111%; in test [5], 121%; in test [9] it was 106%. In addition, the growth was 99.8% in test [6] and 110% in [7].
Take `OC(c1cc(C(F)(F)F)nc2c(C(F)(F)F)cccc12)C1CCCCN1` (centres undefined): the growth in test [1] was 78.4%; in test [2], 73.1%; in [3], 64.8%; in test [4], 74.4%; in test [5] it was -4.33% (active); in test [6], 56.7%. Besides, the growth in test [7] was 29.3%; in [8], 78.8%.
Take `O=C(O)c1ccc(NC(=O)c2ccc(Nc3ccnc(C(F)(F)F)c3)cc2)cc1`: the growth in [1] was 98.4%; in test [2], 100%; in [3], 121%; in [4], 103%; in test [5], 103%; in test [9], 103%. The growth in [6] is 103%; in [7], 101%; in test [8], 106%.
`COc1cc(/C=C2\COc3ccc(O)cc3C2=O)cc(OC)c1`: the growth in [1] was 93.8%; in test [2], 94.9%; in test [3] it was 90.8%; in test [4], 86%; in [5] it was 32.3%; in [9], 92.3%. Further, the results for the growth in [6], in test [7] and in [8] were 87.6%, 81.6% and 72%, respectively.
For `Oc1ccc(-c2nn(-c3ccccc3)cc2-c2nc3ccccc3s2)cc1`, the growth was 89.6% in [1]; 85.9% in test [2]; 97.3% in test [3]; 104% in [4]; 91.2% in test [9]; 105% in [6]. In addition, the growth in test [7] and in test [8] was 106% throughout.
For the compound `CN(C)c1ccc2c(c1)/C(=N/O)c1ccccc1-2`, the growth in test [1] was 89%; in test [2] it was 91.8%; in test [3] it was 113%; in test [4] it was 92.2%; in [5], 89%; in test [9], 84.2%. Moreover, the growth in [6] is 104%; in test [7], 103%; in [8], 105%.
`O=[N+]([O-])c1ccc(N/N=C/c2c(O)ccc3ccccc23)nc1`: the growth is 61.4% in test [1]; 89% in test [2]; 19.7% in test [3]; 45.6% in test [4]; 18.5% in [5]; 49.2% in test [9]. In addition, the results for the growth in [6], in [7] and in test [8] were 59.2%, 73.1% and 39.4%, respectively.
As for `COc1cc(/C=C2\CCC/C(=C\c3ccc(OCC4CO4)c(OC)c3)C2=O)ccc1OCC1CO1` (centres undefined), the growth is 57.8% in test [1]; 86.2% in test [2]; 85.1% in test [3]; 28.9% in test [4]; 24.3% in test [5]; 21.3% in test [9]. For the same compound, the growth in test [6] is 65.2%; in test [7], 33.8%; in test [8] it was 7.14% (active).
As for `CC[C@@H]1OC(=O)[C@H](C)[C@@H](O[C@H]2C[C@@](C)(OC)[C@@H](O)[C@H](C)O2)[C@H](C)[C@@H](O[C@@H]2O[C@H](C)C[C@H](N(C)C)[C@H]2O)[C@](C)(O)C[C@@H](C)[C@@H]2N[C@@H](COCCOC)O[C@H]([C@H]2C)[C@]1(C)O`, the growth is 94% in test [1]; 110% in test [2]; 96% in test [3]; 107% in test [4]; 98.6% in test [5]; 100% in test [9]. Also, the growth in test [6] is 95.8%; in test [7], 98.7%; in test [8], 100%.
As to `COc1ccc2c(c1)C(=O)/C(=C/c1ccc([N+](=O)[O-])s1)O2`, the growth in test [1] is 7.22% (active); in [2], 60%; in test [3], 11.4%; in test [4], 35.2%; in [5], -86.4% (active); in test [9], 8.34% (active). Also, the results for the growth in test [6], in [7] and in test [8] were 28.1%, -64.7% (active) and 43.8%, respectively.
On to `CCCCCCCCCCCCCCCCCC1=NC(C)(C)CN1CCO`, for which the growth in test [1] was 38.9%; in test [2], 17.6%; in test [3], 59.8%; in test [4] it was -74.9% (active); in test [5], -58.2% (active); in test [9], -28.9% (active). Further, the values for the growth in test [6], in test [7] and in test [8] were -53.6% (active), -59.9% (active) and 2.01% (active), respectively.
Consider `C=C1CC[C@@H]2[C@](C)(COC(C)=O)[C@H](OC(C)=O)CC[C@@]2(C)[C@@H]1CC(Nc1ccc(S(=O)(=O)Nc2cc(C)on2)cc1)C1=CCOC1=O` (some centres undefined), for which the growth in test [1] is 71%; in [2], 79.5%; in [3] it was 80.4%; in test [4] it was 60.2%; in [5] it was -20.2% (active); in test [9], 72.2%. For the same compound, the growth was 89.8% in test [6] and 71.1% in test [8].
As to `CC(C)[C@H]1CC[C@H]2[C@@H](CC[C@H]3[C@](C)(CN)CCC[C@]23C)C1`, the growth in test [1] was 88.4%; in test [2], 105%; in test [3], 15.3%; in test [4], 56.3%; in test [5] it was 80%; in test [9], 87%. Besides, the growth in test [6] was 72.9%; in test [7] it was -82.6% (active); in test [8], 11.2%.
For `CCOc1cccc(C2CC(=O)Nc3cc4c(cc32)OCO4)c1` (centres undefined), the growth in test [1] is 77.9%; in [2] it was 65%; in [3] it was 91.1%; in [4], 87%; in [5] it was 66.5%; in test [9], 94.2%. Moreover, the figures for the growth in test [6], in [7] and in [8] were 93.4%, 96.8% and 94.5%, respectively.
Consider `CSc1ncc2ncn(C3OC(CO)C(O)C3O)c2n1` (centres undefined), for which the growth in test [1] was 137%; in test [2], 102%; in test [3], 124%; in [4], 119%; in test [5], 119%; in [9], 108%. For the same compound, the values for the growth in [6], in test [7] and in test [8] were 110%, 142% and 115%, respectively.
As for `CCCOc1ccc2c(c1)CC[C@@H]1[C@@H]2CC[C@@]2(C)[C@H]1CC[C@]2(C)O`, the growth is 93.2% in test [1]; 92.3% in test [2]; 71.4% in test [3]; 89.7% in [4]; 76.4% in test [5]; 63.7% in test [9]. Moreover, the figures for the growth in test [6], in [7] and in [8] were 90.3%, 28.2% and 91.6%, respectively.
With `c1ccc(-n2nnnc2-c2cccc3ccccc23)cc1`, the growth is 52.1% in test [1]; 79.3% in test [2]; 30.2% in test [3]; 25.9% in test [4]; 34.5% in test [9]; 24.7% in [6]. The growth in test [7] was -17.8% (active); in test [8] it was 7.52% (active).
In the case of `C[N+]1(CCc2ccccc2)CCC(CCC2CC[N+](C)(CCc3ccccc3)CC2)CC1` (centres undefined), the growth in [1] is 87.4%; in [2], 92.1%; in [3], 120%; in test [4] it was 66.9%; in test [5], 98.8%; in test [6], 110%. Further, the values for the growth in test [7] and in test [8] were 104% and 117%, respectively.
For the compound `CCC(C)CC(CC)NCCN1CCN(C(CC)CC(C)CC)C1=S` (centres undefined), the growth in test [1] is 42.5%; in test [2], 47%; in [3], 78.8%; in test [4], 29.1%; in test [5], -12% (active); in [9], 50.2%. Besides, the growth was 56.5% in test [6] and 29.5% in test [8].
Turning to `Nc1nc(SCc2ccccc2Cl)c(-c2ccccc2)c(SCc2ccccc2Cl)n1`, the growth in test [1] was 83.2%; in test [2] it was 105%; in test [3], 107%; in test [4], 87.9%; in [5], 79.3%; in test [9], 79.3%. Moreover, the figures for the growth in [6], in test [7] and in test [8] were 104%, 95% and 98.2%, respectively.
On to `ClC1=C(Cl)C(Cl)=C(Cl)C1=Cc1ccc(Cl)cc1`, for which the growth in test [1] is 33.1%; in [2], 87.7%; in [3] it was 107%; in test [4], 47.4%; in test [5] it was 27.5%; in test [6] it was -43% (active). For the same compound, the growth in [7] is 13.5%; in test [8], -75.4% (active).
For `Clc1ccc(CCC(Cn2ccnc2)Sc2c(Cl)cccc2Cl)cc1` (centres undefined), the growth in [1] was 42.5%; in [2], 90.6%; in test [3] it was 81.3%; in test [4] it was 83%; in [5], 20.3%; in [9], 61.2%. Moreover, the growth in test [6] was 56.4%; in test [7], 57.7%; in test [8], 94.2%.
Consider `Cc1nn(-c2ccc(Cl)cc2)c2nc3c(nc12)c(=O)oc1ccccc13`, for which the growth was 100% in test [1]; 128% in test [2]; 116% in test [3]; 107% in test [4]; 101% in test [5]; 95.4% in [9]. The values for the growth in test [6] and in test [8] were 98.1% and 118%, respectively.
As for `Cc1ccsc1/C=C/C1=NCCCN1C`, the growth in test [1] is 97%; in [2], 100%; in test [3], 102%; in test [4], 100%; in test [5], 91%; in [9] it was 99.7%. Besides, the growth in [6] was 92.5%; in test [7], 101%; in test [8], 112%.
As to `O=C1c2nsnc2C(=O)c2c(F)c(F)c(F)c(F)c21`, the growth in test [1] is -22.5% (active); in test [2] it was -38.2% (active); in [3] it was 26.9%; in [4], -86% (active); in [5], -67.2% (active); in test [9] it was -27.9% (active). The growth in [6] was -97.1% (active).
With `CN(C)c1cccc2c(S(=O)(=O)N[C@H]3CC[C@H]4[C@@H]5CCc6cc(O)ccc6[C@H]5CC[C@]34C)cccc12`, the growth in [1] was 40.8%; in test [2], 51%; in [3] it was 57.3%; in test [4], 66.8%; in test [5] it was -10.5% (active); in test [9], 18.5%. The growth was 34.9% in test [6] and 24% in test [8].
On to `CCS(=O)(=O)OCCCl`, for which the growth was 22.4% in test [1]; 98.4% in test [2]; 103% in test [3]; 108% in [4]; 14.3% in test [5]; 96.5% in test [6]. The growth is 102% in test [7] and 116% in [8].
In the case of `CCC(C)CC(C)C(=O)c1c(O)ccn(O)c1=O` (centres undefined), the growth was 25.2% in test [1]; 95.8% in test [2]; 24% in test [4]; 23.7% in [10]; 33.2% in [5]; 22.6% in test [9]. For the same compound, the growth in test [6] was 70%; in [7] it was 108%; in test [8], 42.7%.
As to `O=C(/C=C/c1cccnc1)NCCCCC1CCCN(C(=O)c2ccccc2)C1` (centres undefined), the growth is 70.1% in test [1]; 98.5% in test [2]; 85.1% in test [4]; 29% in [10]; 1.41% (active) in test [5]; 49% in test [9]. For the same compound, the growth in test [6] is 71.7%; in test [8], 33.4%.
